This passage reports Inhibition results from ChEMBL document CHEMBL4296182, “CO-ADD screening of NIH NCI Diversity Set V”.

One assay concerns Staphylococcus aureus. Nature of the assay: Antibacterial activity against Staphylococcus aureus MRSA ATCC 43300 (CO-ADD:GP_020); MIC in CAMBH media using NBS plates, by Resazurin F(560/590). Format: functional. The settings on record: Concentration 20 uM, ASSAY_TEST Inhibition of Bacterial Growth, detection method Resazurin, Fluorescence (ex560/em590), MEDIA CAMHB, plate type 384well, CORNING #3640, time 18 hr. (Resazurin is reduced to fluorescent resorufin, in cell work by metabolically active cells.)

In another assay the test system is Acinetobacter baumannii. Nature of the assay: Antibacterial activity against Acinetobacter baumannii ATCC 19606 (CO-ADD:GN_034); MIC in CAMBH media using NBS plates, by Resazurin F(560/590). Format: functional. The settings on record: Concentration 20 uM, ASSAY_TEST Inhibition of Bacterial Growth, detection method Resazurin, Fluorescence (ex560/em590), MEDIA CAMHB, plate type 384well, CORNING #3640, time 18 hr.

For another assay, the system named is Escherichia coli. Nature of the assay: Antibacterial activity against Escherichia coli ATCC 25922 (CO-ADD:GN_001); MIC in CAMBH media using NBS plates, by Resazurin F(560/590). As to conditions: Concentration 20 uM, ASSAY_TEST Inhibition of Bacterial Growth, detection method Resazurin, Fluorescence (ex560/em590), MEDIA CAMHB, plate type 384well, CORNING #3640, time 18 hr. It counts as functional.

The test system of the next assay is Klebsiella pneumoniae. As to conditions: Concentration 20 uM; ASSAY_TEST Inhibition of Bacterial Growth; detection method Absorption (OD600); MEDIA CAMHB; plate type 384well; NBS; CORNING #3640; time 18 hr.
A further assay has as its system Candida albicans. The settings on record: 20 µM.
The next assay has as its system Cryptococcus neoformans. The settings on record: Concentration 20 uM; ASSAY_TEST Inhibition of Fungal Growth; detection method Resazurin; Absorption (OD600-OD570); plate type 384well; NBS; CORNING #3640.

For part of these data: Measured potencies and affinities stand elsewhere.

For the molecule `CC(C)(C)N1CCC1CN` (stereo not drawn), the Inhibition (in general, the relative decrease from the control value, in per cent) with Staphylococcus aureus is 2.17%; in the assay on Acinetobacter baumannii, -8.31%; in the assay on Escherichia coli, 10.97%; in the assay on Klebsiella pneumoniae it was 10.11%; with Candida albicans it was 3.04%; in the assay on Cryptococcus neoformans it was -5.34%.

Take `CCOCc1cc(O)nc(SC)n1`: the Inhibition was 12.32% with Staphylococcus aureus; -13.24% in the assay on Acinetobacter baumannii; 14.73% in the assay with Escherichia coli; 11.3% in the assay on Klebsiella pneumoniae; -0.55% with Candida albicans; -4.91% in the assay on Cryptococcus neoformans.

Take `Sc1cnnc2ccccc12`: the Inhibition in the assay on Staphylococcus aureus was -0.57%; with Acinetobacter baumannii it was -12.95%; in the assay on Escherichia coli, -15.13%; in the assay with Klebsiella pneumoniae, 9.37%; in the assay with Candida albicans it was 6.56%; in the assay on Cryptococcus neoformans, 22.39%.

As for `NS(=O)(=O)c1ccc(/N=N/c2c(O)c(C(=O)O)cc3ccccc23)cc1`, the Inhibition with Staphylococcus aureus was -3.85%; in the assay on Acinetobacter baumannii it was 10.2%; in the assay on Escherichia coli it was -7.6%; in the assay with Klebsiella pneumoniae, 18.16%; in the assay on Candida albicans, -3.08%; in the assay on Cryptococcus neoformans, -0.96%.

Regarding `O=C1NC(=S)S/C1=C\c1ccccc1C(=O)O`, the Inhibition with Staphylococcus aureus was -3.3%; in the assay with Acinetobacter baumannii it was -13.4%; in the assay with Escherichia coli, 1.72%; with Klebsiella pneumoniae, 11.85%; with Candida albicans, 14.4%; in the assay on Cryptococcus neoformans, -5.59%.

For `O=c1[nH]nc(-c2cc(-c3ccccc3)nc3ccccc23)o1`, the Inhibition in the assay on Staphylococcus aureus is 7.26%; with Acinetobacter baumannii, -11.03%; with Escherichia coli, 4.61%; in the assay on Klebsiella pneumoniae, 4.91%; in the assay with Candida albicans, 0.17%; with Cryptococcus neoformans, -2.09%.

With `NS(=O)(=O)c1ccc(/N=N/c2ccc(O)[nH]c2=O)cc1`, the Inhibition with Staphylococcus aureus is -4.07%; with Acinetobacter baumannii, -21.96%; in the assay on Escherichia coli it was 14.83%; in the assay with Klebsiella pneumoniae it was 2.74%; in the assay with Candida albicans, 3.25%; in the assay on Cryptococcus neoformans, -15.42%.

With `CC1CC=C(O)C12OCC(C)(C)CO2` (stereo not drawn), the Inhibition in the assay with Staphylococcus aureus is 3.19%; in the assay with Acinetobacter baumannii, -6.5%; with Escherichia coli, 5.59%; in the assay on Klebsiella pneumoniae, 14.38%; in the assay on Candida albicans, 0.02%; in the assay on Cryptococcus neoformans it was -5.4%.

Turning to `CCc1oc2ccccc2c1C(=O)c1cc(Br)c(O)c(Br)c1` [BENZBROMARONE], the Inhibition is -12.4% in the assay with Staphylococcus aureus; -9.24% with Acinetobacter baumannii; 7.93% in the assay on Escherichia coli; 12.45% in the assay on Klebsiella pneumoniae; 9.57% in the assay on Candida albicans; -6.93% in the assay on Cryptococcus neoformans.

Regarding `Sc1nccn1-c1c(Cl)cccc1Cl`, the Inhibition with Staphylococcus aureus is 10.46%; with Acinetobacter baumannii it was 12.03%; in the assay on Escherichia coli, 0.7%; with Klebsiella pneumoniae, 7.58%; with Candida albicans it was 4.08%; in the assay with Cryptococcus neoformans it was -8.98%.

Turning to `CC(C)(C)C(=O)Nc1ccc(NC(=O)C(C)(C)C)cc1`, the Inhibition in the assay with Staphylococcus aureus was -3.56%; in the assay with Acinetobacter baumannii, 6.93%; in the assay on Escherichia coli, 0.85%; in the assay on Klebsiella pneumoniae, 26.03%; in the assay on Candida albicans, 6.58%; in the assay with Cryptococcus neoformans, 1.66%.

`COCC(=O)OC1CCn2c1nc1c2C(=O)C(C)=C(NC(C)=O)C1=O` (stereo not drawn): the Inhibition was 9.15% with Staphylococcus aureus; 12.44% in the assay with Acinetobacter baumannii; -2.53% in the assay with Escherichia coli; 8.02% in the assay on Klebsiella pneumoniae; -3.01% in the assay with Candida albicans; -13.92% in the assay with Cryptococcus neoformans.

In the case of `O=C1c2ccccc2C(=O)C1c1ccccn1`, the Inhibition in the assay with Staphylococcus aureus is -5.11%; in the assay with Acinetobacter baumannii it was -11.28%; in the assay on Escherichia coli it was 2.88%; with Klebsiella pneumoniae it was 6.77%; in the assay on Candida albicans, 5.19%; in the assay on Cryptococcus neoformans, -6.9%.

With `C=CCN(CC=C)C(=O)Nc1cc(OC)ccc1OC`, the Inhibition is -0.3% in the assay with Staphylococcus aureus; -10.17% in the assay with Acinetobacter baumannii; 5.84% in the assay on Escherichia coli; 8.16% with Klebsiella pneumoniae; 3.21% in the assay on Candida albicans; -3.48% with Cryptococcus neoformans.

Take `O=c1n(CC2CO2)c(=O)n(CC2CO2)c(=O)n1CC1CO1` (stereo not drawn) [TEROXIRONE]: the Inhibition in the assay with Staphylococcus aureus was 0.12%; with Acinetobacter baumannii it was -10.62%; in the assay with Escherichia coli it was 4.44%; in the assay on Klebsiella pneumoniae, 8.68%; with Candida albicans, 3.23%; in the assay on Cryptococcus neoformans, -12.57%.

As to `CCOc1ccc(/C=C2\NC(=S)NC2=O)cc1`, the Inhibition with Staphylococcus aureus was 4.57%; with Acinetobacter baumannii it was -5.71%; with Escherichia coli it was -3.24%; in the assay with Klebsiella pneumoniae it was 22.87%; with Candida albicans, 0.92%; with Cryptococcus neoformans, -6.77%.

For `Cc1ccc(Cl)cc1NC(=O)c1cc2ccccc2cc1O`, the Inhibition was 5.29% in the assay on Staphylococcus aureus; -8.92% in the assay on Acinetobacter baumannii; 15.86% in the assay on Escherichia coli; 12.1% in the assay with Klebsiella pneumoniae; 4.11% in the assay with Candida albicans; -7.39% with Cryptococcus neoformans.

`FC(F)(F)c1cccc(OCC2CN=C(S)O2)c1` (stereo not drawn): the Inhibition in the assay with Staphylococcus aureus was 8.92%; in the assay on Acinetobacter baumannii it was 11.68%; with Escherichia coli, -6.27%; in the assay on Klebsiella pneumoniae, 16.05%; in the assay on Candida albicans, 8.74%; with Cryptococcus neoformans, 3.63%.

Consider `c1ccc(-c2nnc(-c3ccccc3)nn2)cc1`, for which the Inhibition in the assay on Staphylococcus aureus was 8.93%; with Acinetobacter baumannii, 4.53%; in the assay with Escherichia coli, 11.38%; in the assay with Klebsiella pneumoniae, -4.08%; in the assay with Candida albicans, -1.88%; in the assay with Cryptococcus neoformans it was -7.33%.

Turning to `COC(=O)CC1OCC=C2CN3CCC45C6=CC(=O)C(=O)C([N+](=O)[O-])=C6NC4C1C2CC35` (stereo not drawn), the Inhibition is 12.88% in the assay on Staphylococcus aureus; -13.17% with Acinetobacter baumannii; 11.73% in the assay on Escherichia coli; 18.83% in the assay with Klebsiella pneumoniae; -2.29% with Candida albicans; -2.47% in the assay on Cryptococcus neoformans.

In the case of `COc1ccc2c3c([nH]c2c1)[C@H]1C[C@H]2[C@H](C[C@@H](O)[C@H](OC)[C@H]2C(=O)O)CN1CC3`, the Inhibition in the assay with Staphylococcus aureus was 6.35%; with Acinetobacter baumannii, 2.79%; with Escherichia coli, -2.06%; in the assay with Klebsiella pneumoniae, 4.58%; in the assay on Candida albicans, -1.6%; in the assay on Cryptococcus neoformans, -3.05%.

As for `Cc1ccn2c(C(C)O)nnc2c1` (stereo not drawn), the Inhibition with Staphylococcus aureus is 16.33%; with Acinetobacter baumannii it was -15.76%; with Escherichia coli, 12.13%; with Klebsiella pneumoniae it was 2.31%; with Candida albicans it was -1.79%; in the assay with Cryptococcus neoformans it was -15.94%.

For the molecule `COc1cc(/N=N/c2cccc(S(N)(=O)=O)c2)c2ccccc2c1N`, the Inhibition in the assay with Staphylococcus aureus was -2.34%; with Acinetobacter baumannii it was 3.92%; in the assay with Escherichia coli it was -3.15%; with Klebsiella pneumoniae it was 14.2%; in the assay on Candida albicans it was 0.44%; in the assay on Cryptococcus neoformans, -17.61%.
